Data as given in the supplement of paper PMC9942566.
± gives the standard deviation of the averaged measurements.

Assays:
[1] = tested on: Serratia marcescens K904 PosmB-luxCDABE reporter (pMQ747); assay: PosmB-lux reporter fold induction (RLU/OD600 relative to no-compound control), highest over Biolog concentrations; higher = stronger reporter activation; settings: ΔrcsB mutant CMS5177; 4 h
Experimental: (§1)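 Serratia marcescens K904 (wild type) or its isogenic ΔrcsB mutant, carrying the Rcs-dependent PosmB-luxCDABE reporter plasmid pMQ747, was grown in LB at OD600 0.1 in Biolog Phenotype MicroArray plates PM11-20 for 4 h at 30-32°C. Each compound is present at 3-4 proprietary concentrations (not stated); per the Fig. S1 legend the value given is the highest fold over those wells. Three independent trials.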

[2] = tested on: Serratia marcescens K904 PosmB-luxCDABE reporter (pMQ747); assay: PosmB-lux reporter fold induction (RLU/OD600 relative to no-compound control), highest over Biolog concentrations; higher = stronger Rcs reporter activation; settings: wild type K904; 4 h
Experimental: as §1

| Structure (SMILES) | PosmB-lux reporter fold induction [1] | PosmB-lux reporter fold induction [2] |
| --- | --- | --- |
| N[C@@H]1CONC1=O [D-Cycloserine] (Biolog plate: PM15, well positions: B1-4) | 1.43 ± 0.18 |  |
| CCS(=O)(=O)CCn1c([N+](=O)[O-])cnc1C [tinidazole] (Biolog plate: PM18, well positions: F5-8) | 1 ± 0.3 |  |
| O.O=S(=O)([O-])[O-].O=S(=O)([O-])[O-].O=S(=O)([O-])[O-].[Al+3].[Al+3] [aluminum sulfate] (Biolog plate: PM16, well positions: F9-12) | 1.54 ± 0.56 |  |
| CN[C@@H]1[C@H](O[C@H]2[C@H](O[C@H]3[C@H](O)[C@@H](O)[C@H](N=C(N)N)[C@@H](O)[C@@H]3N=C(N)N)O[C@@H](C)[C@]2(O)C=O)O[C@@H](CO)[C@H](O)[C@H]1O [streptomycin] (Biolog plate: PM16, well positions: E1-4) | 1.98 ± 0.69 |  |
| Nc1ccc(S(=O)(=O)Nc2ncccn2)cc1 [Sulfadiazine] (Biolog plate: PM12, well positions: E5-8) | 1.84 ± 0.29 | 2.21 ± 0.27 |
| CC1(C)S[C@@H]2[C@H](NC(=O)[C@H](N)c3ccc(O)cc3)C(=O)N2[C@H]1C(=O)O [Amoxicillin] (Biolog plate: PM11, well positions: B1-4) | 0.968 ± 0.11 |  |
| Cc1nnc(SCC2=C(C(=O)O)N3C(=O)[C@@H](NC(=O)Cn4cnnn4)[C@H]3SC2)s1 [Cefazolin] (Biolog plate: PM11, well positions: E1-4) | 1.12 ± 0.15 |  |
| CN1CCN(CCCN2c3ccccc3Sc3ccc(C(F)(F)F)cc32)CC1 [Trifluoperazine] (Biolog plate: PM13, well positions: G9-12) | 1.43 ± 0.36 |  |
| CCn1cc(C(=O)O)c(=O)c2cc(F)c(N3CCNC(C)C3)c(F)c21 (stereo unspecified) [Lomefloxacin] (Biolog plate: PM11, well positions: B9-12) | 1.19 ± 0.24 |  |
| CO/N=C(\C(=O)N[C@@H]1C(=O)N2C(C(=O)O)=C(COC(N)=O)CS[C@H]12)c1ccco1 [Cefuroxime] (Biolog plate: PM13, well positions: D1-4) | 1.42 ± 0.51 |  |
| NCC(=O)NO [glycine hydroxamate] (Biolog plate: PM16, well positions: H1-4) | 2.02 ± 0.63 |  |
| Cc1ccccc1C(OCCN(C)C)c1ccccc1 (stereo unspecified) [orphenadrine] (Biolog plate: PM20, well positions: B1-4) | 1.4 ± 0.12 | 2.77 ± 1.3 |
| [Cl][Fe]([Cl])[Cl] [ferric chloride] (Biolog plate: PM16, well positions: G5-8) | 1.47 ± 0.36 |  |
| O=C(O)c1cn(C2CC2)c2cc(N3CCNCC3)c(F)cc2c1=O [ciprofloxacin] (Biolog plate: PM20, well positions: D5-8) | 1.49 ± 0.33 |  |
